Hsp90 Hop PPI = changes Hsp90-Hop TPR2A binding signal, up or down; AlphaScreen TPR2A-His6 binding biotin-Hsp90 C-terminal peptide; Potency, µM (titrated, usually from 57 µM); hit rate 0.44% among 71,000; AID 595; active = well fitted curve in either direction with a large enough effect; inconclusive = small, poorly fitted or top-dose-only effect, or another doubt
IkB sig inh = inhibitors of IkB signaling in ABC-DLBCL cells. ABC-DLBCL IkBa-CBG/CBR dual luciferase ratio, 4 h; response scale: scaled: untreated 0%, proteasome inhibitor 100%. Potency, µM (highest dose often 57.1 µM). hit rate 0.04% among 110,000. AID 445; active = well fitted curve in the direction sought with a large enough effect in the signal ratio, not every such curve was filed as active; inconclusive = small, poorly fitted or top-dose-only effect, or a change in a side signal; the % refers to the signal ratio;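 also: the direction sought is a rising ratio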
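Curves were fitted separately to fusion (green), unfused (red) and ratio luminescence, then classed by r2, magnitude and activity. Cells: OCI-Ly3, 4 h compound plus doxycycline at 37C; 10 uM MG-132 defined full response.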
CRE-bla Fsk = modulators of forskolin-stimulated CRE signaling in CHO cells; hit rate 2.5% among 71,000; Potency, µM (highest dose often 38.2 µM), most hits filed as activators; CHO CRE-bla reporter (cAMP response element driving beta-lactamase), forskolin EC10, beta-lactamase ratio; active = well fitted activation curve with a large enough effect in the signal ratio, with a control signal flat, not every such curve was filed as active; inconclusive = small, poorly fitted or top-dose-only effect, or effect the other way, or a change in a side signal; the % refers to the signal ratio
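Forskolin analogue NKH 477 at EC10 stimulated CRE-driven beta-lactamase in CHO cells alongside compound dilution series. Beta-lactamase was measured with CCF4, excitation 405 nm, emission ratio 460/530 nm.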
HEK293 cAMP ctrl = counter-screen for TSHR agonists: cAMP increase in parental HEK293; AID 938; hit rate 2.5% among 73,000; Potency, µM (titrated, usually from 57.1 µM), most hits filed as activators; parental HEK293 CNG cAMP sensor, membrane potential fluorescence; active = well fitted activation curve with a large enough effect; inconclusive = small, poorly fitted or top-dose-only effect; inactive = no such curve, though single readings can be large or run the other way; also: nearly all actives have a fitted effect of over 55% in size
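Counterscreen for endogenous-receptor signalling: CNG-channel HEK 293 cells report cAMP rise by membrane depolarization. After 60 min dye equilibration with 100 uM RO 20-1724, compounds incubated 30 min before bottom-read fluorescence at 590 nm.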
TSHR agonist = TSH receptor (human) agonism; hit rate 0.48% among 73,000; Potency, µM (top dose mostly 57.1 µM), most hits filed as activators; HEK293-CNG-TSHR cells (CNG channel as cAMP sensor), membrane potential dye, cAMP; P16473; active = well fitted activation curve with a large enough effect in the main read-out, with a control signal flat, not every such curve was filed as active; inconclusive = small, poorly fitted or top-dose-only effect, or a change in a side signal; inactive = no such curve, though single readings can be large or run the other way; reference of the percent scale not stated here;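 also: the control signal comes from parental cells without the receptor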
Target sequence (P16473 whole entry, looked up): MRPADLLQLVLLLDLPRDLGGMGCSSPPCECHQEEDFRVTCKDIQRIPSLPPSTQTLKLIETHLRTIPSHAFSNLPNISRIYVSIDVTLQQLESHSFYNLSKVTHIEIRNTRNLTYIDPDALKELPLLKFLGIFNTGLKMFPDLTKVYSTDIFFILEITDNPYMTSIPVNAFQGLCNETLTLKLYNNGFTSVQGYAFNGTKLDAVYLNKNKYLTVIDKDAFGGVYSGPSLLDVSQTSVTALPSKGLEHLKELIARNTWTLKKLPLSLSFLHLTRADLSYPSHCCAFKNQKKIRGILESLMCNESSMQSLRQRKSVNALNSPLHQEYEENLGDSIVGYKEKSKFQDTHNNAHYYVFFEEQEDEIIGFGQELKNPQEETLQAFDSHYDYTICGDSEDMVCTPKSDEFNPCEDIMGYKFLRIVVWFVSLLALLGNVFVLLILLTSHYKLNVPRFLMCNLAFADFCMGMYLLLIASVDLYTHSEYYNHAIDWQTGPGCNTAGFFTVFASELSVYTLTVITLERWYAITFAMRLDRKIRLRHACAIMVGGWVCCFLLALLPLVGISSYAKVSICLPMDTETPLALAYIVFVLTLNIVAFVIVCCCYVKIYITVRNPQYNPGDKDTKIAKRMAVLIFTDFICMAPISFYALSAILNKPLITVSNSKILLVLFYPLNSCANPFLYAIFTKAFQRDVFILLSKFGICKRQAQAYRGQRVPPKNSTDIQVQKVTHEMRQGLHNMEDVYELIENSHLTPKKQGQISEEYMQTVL
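cAMP rise detected as CNG-channel membrane depolarization by fluorescent dye (emission 590 nm), 30 min after compound, following 60 min dye loading containing 100 uM RO 20-1724 at room temperature. Cells: TSHR/CNG HEK 293, with parental CNG HEK 293 as control.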
A number is an active result; – = inactive; ? = inconclusive; · = no result given; [ ] = dose if it differs, or a comment. Shown are actives, neighbours in structure and some others; about 3.5% of the full set was active somewhere.

SMILES	Hsp90 Hop PPI	IkB sig inh	CRE-bla Fsk	HEK293 cAMP ctrl	TSHR agonist
COc1ccc2nc(-c3ccccc3)[nH]c2c1	–	?	–	?	?
O=C(Nc1ccccn1)c1c(O)c2cccc3c2n(c1=O)CCC3	–	–	–	–	–
CC(=O)Nc1ccc(C2NC(C(=O)O)CCC2C)cc1 (stereo not drawn)	·	·	·	–[11.4 µM]	–[11.4 µM]
CCc1cccc(C)c1NC(=O)Cn1ccn(Cc2ccc(Cl)cc2)c(=O)c1=O	·	–	·	·	·
Cc1ccc2c(c1)N(C(=O)N1CCC(C(=O)NC3CCCCCC3)CC1)CC(C)O2 (stereo not drawn)	·	–	·	·	·
C=CCOc1ccccc1/C=N/O	–	?	–	25µM	?
CCOc1ccc(-c2cc3c(=O)n(Cc4nc(-c5ccc(OC(C)C)cc5)oc4C)ccn3n2)cc1Cl	·	–	·	·	·
COc1cccc(-c2ccc3ncnc(N4CCOCC4)c3c2)c1	–	–[11.4 µM]	–	–	·
O=C(c1ccccc1)c1nc[nH]c1C(=O)Nc1ccccn1	–	–	10µM	–	–
COc1ccc(NC(=O)CSC2=Nc3ccccc3C3=NC(Cc4ccccc4)C(=O)N23)cc1 (stereo not drawn)	·	–	·	·	·
COC(=O)c1cc2c(s1)-c1ccccc1OC2	?	–	?	–	·
COc1cccc(Oc2cn[nH]c2-c2ccc(OC)cc2O)c1	–	–	?	?	?
Oc1c(Br)cc(Br)cc1CN(Cc1cc(Br)cc(Br)c1O)C1CCCCC1	–[11 µM]	–[11.4 µM]	–[7.6 µM]	–[11.4 µM]	–[11.4 µM]
O=S(=O)(NCCc1csc(-c2cccc(F)c2)n1)c1cc(F)ccc1F	·	–	·	·	·
Cc1ccccc1Cn1nnc2c(=O)[nH]c(C3CCCN(C(=O)c4ccc(F)cc4)C3)nc21 (stereo not drawn)	·	–	·	·	·
CC1=C(C(=O)Nc2ccccc2)C(c2cccs2)n2nc(SCc3ccccc3F)nc2N1 (stereo not drawn)	·	–	·	·	·
O=C(COC(=O)CCCc1c[nH]c2ccccc12)Nc1ccc2c(c1)OCO2	–	–	?	–	–
CCCn1c(SCC(=O)Nc2ccccc2-c2ccccc2)nnc1-c1ccoc1C	–	?	–	16µM	?
NCCN	–	–	–	–	–
O=C(c1ccccc1CCc1ccccc1)N1CCN(c2ccccn2)CC1	–	–	–	15.8µM	?
CCC(C)(C)NC(=O)C(c1ccncc1)N(Cc1cccs1)C(=O)Cn1nnc2ccccc21 (stereo not drawn)	–	–	–	20µM	?
O=C(Oc1ccccc1)N1CCC2(CCCN(c3ncccn3)C2)CC1	–	–[11.4 µM]	–	20µM	?
Cc1nc2ccn(Cc3cccnc3)c(=O)c2cc1C(=O)NCc1ccccc1	·	–	·	·	·
O=C(NC1CCCCC1)C(c1cccs1)N(CC1CCCO1)C(=O)c1csnn1 (stereo not drawn)	–	–	–	?	?
Cc1c2ccccc2c(C)c2c1ccc1ccccc12	32µM	–	25µM	?	?
SMILES	Hsp90 Hop PPI	IkB sig inh	CRE-bla Fsk	HEK293 cAMP ctrl	TSHR agonist
c1ccc(-c2cc3c(-n4cccc4)ncnc3o2)cc1	–	?	–	20µM	?
CCc1nc2nc(C)cc(Nc3cc(Cl)ccc3OC)n2n1	·	–	·	·	·
CCN(CC)S(=O)(=O)c1cccc(-c2nnc(SCCOc3ccccc3C)o2)c1	?	?	?	16µM	?
CCn1cc(C(=O)NCc2ccccc2OC)c(=O)c2cc(S(=O)(=O)N3CCCCC3)ccc21	·	–	·	·	·
N#CC(=NCCO)C1=C(O)c2ccccc2C1=O	–[11 µM]	–[11.4 µM]	–[7.6 µM]	–[11.4 µM]	–[11.4 µM]
CC[C@@](N)(C(=O)O)c1ccc(C(=O)O)cc1	–	–	–	–	–
COc1ccc(C2C(=O)N(C3CCCCCC3)CC(=O)N2Cc2ccccc2)cc1 (stereo not drawn)	·	–	·	·	·
Cc1ccc(C)c(N2CCN(C(=O)c3ccc(NS(=O)(=O)c4c(C)noc4C)cc3)CC2)c1	–	?	?	?	?
Cc1cccc2cccnc12	–	–	–	–	–
CCN(CC)CCCNC(=O)CN1N=C(c2ccccc2)CCC1=O	·	–	·	·	·
COc1ccc(-c2nnc(CSc3nc4ccccc4c(=O)n3CC(C)C)o2)cc1OC	–	?	3.2µM	7.9µM	?
O=C(Nc1cccc(F)c1)N1CC2(CCN(C(=O)c3ccco3)CC2)C1	–	–[11.4 µM]	–	–	–
CCOc1ccccc1CN(CCc1ccc2c(c1)OCO2)Cc1ccccn1	–	–	–	16µM	?
C=C(C)COc1ccc2c(C)c(C)c(=O)oc2c1OCC(=C)C	–	–	–	?	?
CCCCC[C@H](O)/C=C\[C@@H]1[C@H](O)CC(=O)[C@@H]1CCCCCCC(=O)O	–	–	?	0.0025µM	?
CCn1nc(NC(=O)c2ccncc2)c2cc3ccc(C)cc3nc21	–	–	13µM	–	–
Cc1cccc(C)c1-n1nnnc1SCSc1nnnn1-c1c(C)cccc1C	–	–	–	15.8µM	?
C=C[C@@]1(C)CC(=O)[C@@]2(O)[C@@]3(C)[C@H](O)CCC(C)(C)[C@@H]3[C@H](O)[C@H](OC(C)=O)[C@]2(C)O1	–	–	?	0.5µM	?
N#Cc1c(-c2ccccc2)cc(-c2ccccc2)nc1SCC(O)CS(=O)(=O)Cc1ccccc1 (stereo not drawn)	·	–	·	·	·
COc1ccc2[nH]c(C(=O)c3ccccc3)cc2c1	–	–	?	7.9µM	?
